In PubChem BioAssay (NCI) one finds growth inhibition data, which are given here for ten compounds.

Compounds without any hit were thinned out: in the full panel of roughly 79,000, 15% have a hit. A number with no mark means an inactive call. The source made the active and inactive calls. Rule as the data show it: active = growth inhibition above about 70%; inactive = the rest.

The nature of assay [1]: NCI Yeast Anticancer Drug Screen. Data for the rad50 strain (AID 155).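 Also: 0% = growth of vehicle-only cultures of the same strain.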 As to conditions: S. cerevisiae rad50 strain growth inhibition, active compounds read high. The essentials:
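Growth of the mutant yeast was measured after compound exposure and referenced to vehicle-treated cultures.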

Assay [2] can be described thus: NCI Yeast Anticancer Drug Screen. Data for the mec2-1 strain (AID 157). As to conditions: S. cerevisiae mec2-1 strain, active compounds read high. The essentials: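 Test agents were screened against the mec2-1 yeast strain, with defined DNA repair or cell cycle alteration. Growth was scored as inhibition against vehicle-only controls.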
Assay [3] is described as follows: NCI Yeast Anticancer Drug Screen. Data for the sgs1 mgt1 strain (AID 161).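 Also: 0% = growth of cultures given vehicle only.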 As to conditions: S. cerevisiae sgs1 mgt1 strain, active compounds read high. The method, boiled down: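 Genetically altered yeast, compound exposure, growth inhibition relative to vehicle.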
Assay [4] can be described thus: NCI Yeast Anticancer Drug Screen. Data for the cln2 rad14 strain (AID 165).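 Also: 0% = growth equal to vehicle treated cultures.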 As to conditions: S. cerevisiae cln2 rad14 strain, active compounds read high. The method, boiled down: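 Growth of compound-exposed yeast (cln2 rad14 genotype) measured and expressed as inhibition relative to vehicle.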
Assay [5] is described as follows: NCI Yeast Anticancer Drug Screen. Data for the bub3 strain (AID 167). As to conditions: S. cerevisiae bub3 mutant strain, active compounds read high. The essentials:
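Whole-cell yeast assay. The mutant strain was incubated with compounds, and growth inhibition was determined by comparison with vehicle-treated cells.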

A short description of assay [6]: NCI Yeast Anticancer Drug Screen. Data for the mlh1 rad18 strain (AID 175). As to conditions: S. cerevisiae mlh1 rad18 strain growth inhibition, active compounds read high. The method, boiled down:
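In this whole-cell yeast screen, a strain with altered DNA damage repair is challenged with compound, and its growth is measured against matched vehicle-treated controls.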

Where [7] appears, read: at 5.0 µM (retest, dose inferred, filed as 0.5).
[8] abbreviates: at 50.0 µM (retest, dose inferred, filed as 5.0).

`O=c1c(-c2ccccc2)c(-c2ccccc2)c1=O`: the growth inhibition in assay [1] (setting [7]) is -98%; in assay [1] (setting [8]), 84% (active); in assay [1] (at 50.0 µM), 97.7% (active); in assay [2] (setting [7]), -37%; in assay [2] (setting [8]), 89% (active); in assay [2] (at 50.0 µM), 96.2% (active). The growth inhibition was -36% in assay [3] (setting [7]); 77% (active) in assay [3] (setting [8]); 63.1% in assay [3] (at 50.0 µM); -49% in assay [4] (setting [7]); 76% (active) in assay [4] (setting [8]); 95.3% (active) in assay [4] (at 50.0 µM). Also, the growth inhibition in assay [5] (setting [7]) was -38%; in assay [5] (setting [8]) it was 84% (active); in assay [5] (at 50.0 µM) it was 96.8% (active); in assay [6] (setting [7]) it was -85%; in assay [6] (setting [8]) it was 69%; in assay [6] (at 50.0 µM), 85.5% (active).

Take `COc1cccc(OC)c1C(=O)/C=C/c1ccccc1`: the growth inhibition is -3% in assay [1] (setting [7]); 62% in assay [1] (setting [8]); 66.7% in assay [1] (at 50.0 µM); -1% in assay [2] (setting [7]); 66% in assay [2] (setting [8]); 45% in assay [2] (at 50.0 µM). Moreover, the growth inhibition is 1% in assay [3] (setting [7]); 62% in assay [3] (setting [8]); 69.9% in assay [3] (at 50.0 µM); -7% in assay [4] (setting [7]); 47% in assay [4] (setting [8]); 55.4% in assay [4] (at 50.0 µM). Also, the growth inhibition in assay [5] (setting [7]) was -5%; in assay [5] (setting [8]), 70% (active); in assay [5] (at 50.0 µM), 50.9%; in assay [6] (setting [7]) it was 1%; in assay [6] (setting [8]), 71% (active); in assay [6] (at 50.0 µM), 79.1% (active).

Consider `Cc1c(N=Nc2ccccc2Cl)c(-c2ccccc2)nn1C(=S)S`, for which the growth inhibition is 16% in assay [1] (setting [7]); 90% (active) in assay [1] (setting [8]); 96.2% (active) in assay [1] (at 50.0 µM); -1% in assay [2] (setting [7]); 91% (active) in assay [2] (setting [8]); 98.2% (active) in assay [2] (at 50.0 µM). The growth inhibition in assay [3] (setting [7]) is 4%; in assay [3] (setting [8]) it was 95% (active); in assay [3] (at 50.0 µM), 97.8% (active); in assay [4] (setting [7]), -2%; in assay [4] (setting [8]), 92% (active); in assay [4] (at 50.0 µM) it was 97.3% (active). Also, the growth inhibition is -3% in assay [5] (setting [7]); 85% (active) in assay [5] (setting [8]); 97.3% (active) in assay [5] (at 50.0 µM); -2% in assay [6] (setting [7]); 93% (active) in assay [6] (setting [8]); 97.8% (active) in assay [6] (at 50.0 µM).

Turning to `O=C(O)Cc1ccc2ccccc2c1-c1ccccc1`, the growth inhibition in assay [1] (setting [7]) was -1%; in assay [1] (setting [8]), 93% (active); in assay [1] (at 50.0 µM), 86.7% (active); in assay [2] (setting [7]), -11%; in assay [2] (setting [8]), 93% (active); in assay [2] (at 50.0 µM), 91.8% (active). Moreover, the growth inhibition in assay [3] (setting [7]) was 2%; in assay [3] (setting [8]), -19%; in assay [3] (at 50.0 µM) it was 85% (active); in assay [4] (setting [7]), -3%; in assay [4] (setting [8]), 98% (active); in assay [4] (at 50.0 µM), 95% (active). Also, the growth inhibition in assay [5] (setting [7]) was -11%; in assay [5] (setting [8]) it was 92% (active); in assay [5] (at 50.0 µM), 94.7% (active); in assay [6] (setting [7]) it was -20%; in assay [6] (setting [8]) it was 94% (active); in assay [6] (at 50.0 µM), 90.2% (active).

`O=c1ccc([N+](=O)[O-])c[nH]1.[Ag]`: the growth inhibition is 98% (active) in assay [1] (setting [7]); 98% (active) in assay [1] (setting [8]); 99.5% (active) in assay [1] (at 50.0 µM); 99% (active) in assay [2] (setting [7]); 99% (active) in assay [2] (setting [8]); 99.3% (active) in assay [2] (at 50.0 µM). Also, the growth inhibition in assay [3] (setting [7]) is 99% (active); in assay [3] (setting [8]), 98% (active); in assay [3] (at 50.0 µM), 99.1% (active); in assay [4] (setting [7]), 98% (active); in assay [4] (setting [8]) it was 100% (active); in assay [4] (at 50.0 µM), 98.2% (active). Moreover, the growth inhibition in assay [5] (setting [7]) is 98% (active); in assay [5] (setting [8]) it was 98% (active); in assay [5] (at 50.0 µM) it was 98.3% (active); in assay [6] (setting [7]), 98% (active); in assay [6] (setting [8]) it was 97% (active); in assay [6] (at 50.0 µM), 99% (active).

On to `O=C(O)CN(CCN1CC(=O)OC(=O)C1)CCN1CC(=O)OC(=O)C1`, for which the growth inhibition in assay [1] (setting [7]) is 4%; in assay [1] (setting [8]), 61%; in assay [1] (at 50.0 µM), 89.9% (active); in assay [2] (setting [7]) it was -1%; in assay [2] (setting [8]), 49%; in assay [2] (at 50.0 µM) it was 88.5% (active). Further, the growth inhibition in assay [3] (setting [7]) is 8%; in assay [3] (setting [8]), 29%; in assay [3] (at 50.0 µM), 86.5% (active); in assay [4] (setting [7]), -8%; in assay [4] (setting [8]) it was 46%; in assay [4] (at 50.0 µM) it was 70.5% (active). Besides, the growth inhibition in assay [5] (setting [7]) was 4%; in assay [5] (setting [8]) it was 88% (active); in assay [5] (at 50.0 µM) it was 72.5% (active); in assay [6] (setting [7]), 8%; in assay [6] (setting [8]), 41%; in assay [6] (at 50.0 µM), 84.3% (active).

Regarding `CC(=O)c1ccc2c(c1)CC1(C2)Cc2ccccc2C1=O` (stereo not given), the growth inhibition was -5% in assay [1] (setting [7]); -16% in assay [1] (setting [8]); -2.15% in assay [1] (at 50.0 µM); -1% in assay [2] (setting [7]); 0% in assay [2] (setting [8]); 1.15% in assay [2] (at 50.0 µM). Also, the growth inhibition in assay [3] (setting [7]) is 11%; in assay [3] (setting [8]), 24%; in assay [3] (at 50.0 µM), 7.8%; in assay [4] (setting [7]), 2%; in assay [4] (setting [8]) it was -13%; in assay [4] (at 50.0 µM) it was -10.6%. Further, the growth inhibition in assay [5] (setting [7]) is 25%; in assay [5] (setting [8]) it was 84% (active); in assay [5] (at 50.0 µM) it was 84.3% (active); in assay [6] (setting [7]), -4%; in assay [6] (setting [8]), -9%; in assay [6] (at 50.0 µM), 10%.

In the case of `CC1=C(C(=O)OCCO[N+](=O)[O-])C(c2cccc([N+](=O)[O-])c2)C(C(=O)OC(C)C)=C(C)N1` (stereo not given), the growth inhibition is 13% in assay [1] (setting [7]); 91% (active) in assay [1] (setting [8]); 79.2% (active) in assay [1] (at 50.0 µM); 10% in assay [2] (setting [7]); 92% (active) in assay [2] (setting [8]); 83% (active) in assay [2] (at 50.0 µM). Moreover, the growth inhibition in assay [3] (setting [7]) is -22%; in assay [3] (setting [8]), 91% (active); in assay [3] (at 50.0 µM) it was 87.5% (active); in assay [4] (setting [7]), -3%; in assay [4] (setting [8]), 87% (active); in assay [4] (at 50.0 µM), 81.5% (active). For the same compound, the growth inhibition in assay [5] (setting [7]) was -3%; in assay [5] (setting [8]), 88% (active); in assay [5] (at 50.0 µM), 85.3% (active); in assay [6] (setting [7]) it was 12%; in assay [6] (setting [8]), 95% (active); in assay [6] (at 50.0 µM), 71% (active).

Consider `CC(=O)Oc1ccc2ccccc2c1CN(Cc1c(OC(C)=O)ccc2ccccc12)C(C)=O`, for which the growth inhibition is 9% in assay [1] (setting [7]); 64% in assay [1] (setting [8]); 88.8% (active) in assay [1] (at 50.0 µM); 9% in assay [2] (setting [7]); 53% in assay [2] (setting [8]); 72.8% (active) in assay [2] (at 50.0 µM). In addition, the growth inhibition is 4% in assay [3] (setting [7]); 84% (active) in assay [3] (setting [8]); 89.6% (active) in assay [3] (at 50.0 µM); 3% in assay [4] (setting [7]); 88% (active) in assay [4] (setting [8]); 93.8% (active) in assay [4] (at 50.0 µM). Also, the growth inhibition in assay [5] (setting [7]) was 3%; in assay [5] (setting [8]), 80% (active); in assay [5] (at 50.0 µM), 93.8% (active); in assay [6] (setting [7]), 11%; in assay [6] (setting [8]), 85% (active); in assay [6] (at 50.0 µM), 55%.

`CCCCCCCCCCCC(=O)c1c(O)c2ccccc2oc1=O`: the growth inhibition in assay [1] (setting [7]) is 6%; in assay [1] (setting [8]), -4%; in assay [1] (at 50.0 µM), 54.1%; in assay [2] (setting [7]), 45%; in assay [2] (setting [8]), 28%; in assay [2] (at 50.0 µM) it was 44.4%. Besides, the growth inhibition is 21% in assay [3] (setting [7]); -8% in assay [3] (setting [8]); 71.2% (active) in assay [3] (at 50.0 µM); -14% in assay [4] (setting [7]); -7% in assay [4] (setting [8]); 22.3% in assay [4] (at 50.0 µM). The growth inhibition is 0% in assay [5] (setting [7]); -21% in assay [5] (setting [8]); 43.8% in assay [5] (at 50.0 µM); -4% in assay [6] (setting [7]); -4% in assay [6] (setting [8]); 68% in assay [6] (at 50.0 µM).
